# Hit rate of the full screen: of about 2,200 compounds, about 480 (22%) were called active. Not all results are given here. Results with a measured potency or affinity are listed apart. Values without a mark were called inactive. The rule behind the calls is not given here.
# Test: S. Typhimurium GFP fluorescence dose response in modified counterscreen for PhoP regulon inhibitor project (AID 1981);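 note: 0% = induced DMSO wells and 100% = uninduced wells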
# Conditions: 4 h; series mostly up to 150 µM; inhibition: at the top concentration
row,SMILES,inhibition
1,Cc1cc(C(=O)N2CCN(C/C=C/c3ccccc3)CC2)no1,1.76%
2,Cc1[nH]c2ccccc2c1C(c1ccncc1)N1CCN(c2ccc(F)cc2)CC1 (stereo not drawn),10.1%
3,Cn1cc(-c2nnnn2-c2cccc(C(F)(F)F)c2)c(C(F)(F)F)n1,-4.52%
4,COC(=O)CSc1nc(SCc2ccccc2Cl)nc2c1CCCC2,-9.78%
5,c1ccc(-c2cc(CSc3nc4ccccc4[nH]3)on2)cc1,7.53%
6,N#Cc1nc(Cc2cccc3ccccc23)oc1NCCCN1CCOCC1,5.53%
7,Cc1nc2cc(NC(=O)N3CCN(c4ccccn4)CC3)ccc2o1,-5.86%
8,Oc1ccc(C2NCc3ccccc3-n3cccc32)cc1Cl (stereo not drawn),-3.11%
9,CC(=O)c1sc(NC(=O)COc2ccc([N+](=O)[O-])cc2)nc1C,8.86%
10,CCn1c(SCc2ccc(F)cc2)nc2ccccc2c1=O,2.23%
11,CCCCCc1ccc(OCCC[n+]2ccccc2)c(CCCCC)c1,12.3%
12,O=C(CSC1CCCCC1)Nc1ccccc1Br,-7.98%
13,COc1ccc(NC(C)C(=O)Nc2ccc(C(C)(C)C)cc2)cc1Cl (stereo not drawn),-0.84%
14,Cc1cccc(-n2c(O)c(C=NCc3cccnc3)c(=O)[nH]c2=O)c1C,-13.1%
15,Cc1ccc(C(C[N+](=O)[O-])c2c(C)cc3ccccn23)cc1 (stereo not drawn),36.1%
16,O=C(O)CCS(=O)(=O)c1ccc(-c2ccccc2)cc1,-5.08%
17,CNC(=O)CSc1nnc(-c2cccnc2)n1CCc1ccccc1,-12.9%
18,Cc1ccc(-c2nc3ccccc3[nH]2)cc1NC(=S)NC(=O)c1ccccc1Br,19.1%
19,Cc1ccc(OCc2nnc(SCC(=O)Nc3ccc4c(c3)OCO4)n2C)cc1,0.07%
20,CCOc1ccc(/C(O)=C2\C(=O)C(=O)N(CCN(C)C)C2c2cccc(OC)c2OC)cc1Cl (stereo not drawn),10.6%
21,O=C(Cc1cccs1)Nc1cccc(-c2nc3cc4ccccc4cc3[nH]2)c1,24.7%
22,COc1ccc(Cl)cc1-c1nc(SCC(N)=O)n[nH]1,-2.75%
23,O=C(OCC#CCSc1nnc(-c2cccc3ccccc23)o1)c1ccco1,-8%

row,SMILES,inhibition
1,COc1ccc(Nc2nc(-c3c[nH]c4ccccc34)cs2)cc1,27.9%
2,CCc1ccccc1NC(=O)c1nnn(CC(=O)Nc2cccc(C)c2C)c1N,-15.5%
3,COc1ccccc1N1CCN(C(=O)c2cccc3c(=O)c(C)c(-c4ccccc4)oc23)CC1,-17.4%
4,CCc1ccc2[nH]c(=O)c(CN(Cc3ccccc3)C(=O)Nc3ccccc3OC)cc2c1,-15.6%
5,COc1ccccc1NC(=S)NC(=O)C(C)(C)C,-8.6%
6,COC(=O)c1ccc(C)c(NC(=O)CN(c2cc(OC)ccc2OC)S(C)(=O)=O)c1,-2.55%
7,N#CC1(C#N)COC23CCCCC2C1(C#N)C(=N)O3 (stereo not drawn),1.01%
8,COc1ccc(OC)c(-c2cc(C(=O)Nc3c(C)nn(Cc4ccccc4)c3C)no2)c1,10.4%
9,Cc1nc2ccccc2n1CC(=O)NCc1ccccc1,-9.25%
10,CCN1CCN(C(=O)c2ccc3c(=O)n(Cc4ccccc4OC)c(=S)[nH]c3c2)CC1,-14.1%
11,CC(C)Cc1nc2ccc(N)cc2[nH]1,-1.44%
12,Cc1[nH]c2ccccc2c1C(=O)COC(=O)c1ccc([N+](=O)[O-])s1,30.4%
13,Cc1ccc(NC(=O)CSc2nnc(C3CCCCC3)n2N)cc1F,-11.3%
14,O=C(c1cccnc1Nc1ccc2c(c1)CCC2)N1CCOCC1,-48.3%
15,O=C(Nc1cccn(Cc2c(Cl)cccc2Cl)c1=O)c1ccccc1Cl,-11.1%
16,CCCn1c(N)c(C(=O)COC(=O)c2c(C)noc2C)c(=O)n(C)c1=O,3.88%
17,CCOC(=O)C1=CSC2=NS(=O)(=O)CCN12,-14.2%
18,O=C(CCN1C(=O)COc2ccccc21)NCCN1CCOCC1,-33.9%
19,C#CCn1c(=NC(=O)c2cc(Cl)sc2Cl)sc2cc(S(N)(=O)=O)ccc21,7.48%
20,CCN(CC)S(=O)(=O)c1ccc(C(=O)N2CCN=C2SCc2cccnc2)cc1,9.39%
21,Cc1ccc(Nc2cc(C)c3c(O)cccc3n2)cc1C,28.9%
22,Cc1ccc(Nc2cc(C)c3ccc(O)cc3n2)cc1C,-9.87%
23,Cc1cc(O)ccc1Nc1nc2ccccc2nc1Nc1ccc(O)cc1C,23.1%

row,SMILES,inhibition
1,Cc1cc(Nc2ccccc2)nc2cc(O)ccc12,7.5%
2,c1ccc(-n2cnc3cc(NCc4ccccn4)ccc32)cc1,-5.78%
3,CCOC(=O)c1[nH]c2ccccc2c1NC(=O)C(C)(C)C,-11%
4,Cn1cc(C(CC(=O)O)C(=O)O)c2ccccc21 (stereo not drawn),-12.2%
5,CCOc1ccc(-n2c(SCc3nc(-c4ccc(C)cc4)no3)nnc2-c2ccncc2)cc1,-16.5%
6,c1cncc(-c2nc(N3CCOCC3)c3ccccc3n2)c1,-16.8%
7,O=c1[nH]c2cc3c(cc2cc1CN(CCc1ccccc1)Cc1nnnn1CC1CCCO1)OCO3 (stereo not drawn),-25.9%
8,CCn1c(=O)c(=O)[nH]c2cc(C(=O)NCC3CCCCC3)ccc21,-9%
9,CCOC(=O)CNS(=O)(=O)c1c(C)noc1C,-22.1%
10,CC1=CC2=NC(=O)/C(=C\c3cc(C)n(-c4ccc(F)cc4)c3C)C(=N)N2O1,-3.44%
11,Cc1ccc(C(=O)CSC2=C(C#N)C(c3ccco3)CC(=O)N2)c(C)c1 (stereo not drawn),5.92%
12,COCCNC(=S)N(Cc1cccnc1)Cc1ccc(OC)c(OC)c1,-2.44%
13,COc1ccc(NC(=O)ON=C2c3ccccc3-c3ccccc32)cc1,-8.68%
14,COC(=O)c1cc(C#N)c(Oc2ccccc2OC)nc1C,-4.37%
15,O=C(Cn1nc(C(F)(F)F)c2c1CCCCC2)N1CCOCC1,-3.81%
16,Cc1ccc2occ(/C=N/O)c(=O)c2c1,19.3%
17,C#CCOc1ccc(/C=C2\SC(=S)N(Cc3cccnc3)C2=O)cc1,-3.35%
18,c1ccc2oc(SCc3cn4ccccc4n3)nc2c1,-8.39%
19,Cc1cc(NC(=O)c2ccco2)ccc1-n1cnnn1,-22.4%
20,CCOc1ccccc1Nc1nc2ccccc2n2cnnc12,1.65%
21,CCn1c(=O)c2c(O)cc(=O)oc2c2ccccc21,5.61%
22,Cc1nc([N+](=O)[O-])c(Br)n1CC(=O)c1ccccc1,23.7%
23,C=CCNc1ncnc2ccc(Br)cc12,-12.8%

row,SMILES,inhibition
1,O=c1c2c(-c3ccccc3)csc2nc2c3ccccc3c(NCCN3CCOCC3)nn12,8.44%
2,COc1ccc(NC(=O)CSc2nnc(-c3cccs3)n2Cc2ccco2)cc1OC,-16.9%
3,CCSc1nc(C2CC2)cc(-c2cccs2)c1C#N,-1.65%
4,c1ccc2cc(CSCc3nc4ccccc4[nH]3)ccc2c1,13.8%
5,Cc1ccc(NC(=O)COC(=O)C2(c3ccc(Cl)cc3)CCCC2)cc1,-16.8%
6,O=C(CSc1nnc(-c2cccnc2)o1)OC1CCCCC1,-25.1%
7,COc1cccc(NS(=O)(=O)c2c(C)cc(C)cc2C)c1,7.36%
8,c1ccc2c(C3=NNC(=NC4CC4)SC3)c[nH]c2c1,-24.9%
9,COc1ccc(NC(=O)CSc2nc(C)cs2)cc1OC,-5.4%
10,c1ccn2c(CNc3ncnc4sccc34)nnc2c1,-17.6%
11,CCCCOC(=O)CCNc1n[nH]c(=O)[nH]c1=O,0.14%
12,O=C(Nc1ccc(NC(=O)C23CC4CC(CC(C4)C2)C3)cn1)c1ccco1,-13.3%
13,COC(=O)CCC(=O)Nc1ccc(OC)cc1,0.92%
14,CC(=O)N/N=C/c1ccc(OCCOc2ccc(Br)cc2)cc1,-23.2%
15,O=C1CCCc2c1cc(C(=O)NCc1ccco1)c(=O)n2-c1ccc(Cl)cc1,-3.88%
16,COc1ccc(OC)c(C2=Nn3c(nnc3-c3cc(OC)c(OC)c(OC)c3)SC2)c1,-4.61%
17,O=C(Cc1ccc(Cl)cc1)NNS(=O)(=O)c1ccc([N+](=O)[O-])cc1,-10.4%
18,N[C@H](CSCc1ccccc1)C(=O)Nc1ccc([N+](=O)[O-])cc1,5.75%
19,Cc1ccc(CSCc2nc3ccccc3[nH]2)cc1,8.08%
20,CN1CCCC(OC(=O)CCCC(=O)OC2CCCN(C)C2)C1 (stereo not drawn),2.83%
21,O=C(c1ccc(Oc2ccccc2)cc1)c1nc2c(n1O)CCCC2,23.6%
22,CC1CC(C)CN(CCCSc2ccccc2)C1 (stereo not drawn),-12%
23,CC(Nc1ccc(Br)cn1)c1cc(Cl)ccc1O (stereo not drawn),15.7%

row,SMILES,inhibition
1,O=C(CN1CCN(c2ccccn2)CC1)Nc1ccc(Oc2ccccc2)cc1,0.24%
2,Cc1nn2c(=O)cc(CSc3nc4ccccc4[nH]3)nc2s1,5.25%
3,CC(=Nc1c(C)n(C)n(-c2ccccc2)c1=O)c1c(O)n(Cc2ccccc2)c(=O)[nH]c1=O,-0.46%
4,Cc1cc2nn(-c3ccccc3)nc2cc1NC(=O)c1cccs1,-22.9%
5,NNC(=O)CNC(c1ccccc1)c1cc(Br)ccc1NC(=O)c1ccc(Br)cc1 (stereo not drawn),19%
6,O=C(/C=C/c1ccco1)N/C(=C\c1ccccc1)C(=O)NCCc1nc2ccccc2[nH]1,-0.03%
7,O=C(O)CCc1nn2c3ccccc3n(CCN3CCCCC3)c2nc1=O,4%
8,O=C(NCc1cccs1)[C@@H]1CSC2c3ccccc3C(=O)N21 (stereo partly drawn),2.31%
9,CC(C(=O)NC1CCCc2ccccc21)N1CCN(Cc2ccc3c(c2)OCO3)CC1 (stereo not drawn),-1.02%
10,Cc1ccc(NC2CC(=O)N(Cc3ccccc3)C2=O)cc1 (stereo not drawn),-19.2%
11,NC(=O)C1(NC(=O)[C@@H]2CC3(CC(c4cccc(NC(=O)[C@@H]5CCC(=O)N5)c4)=NO3)CN2C(=O)Cc2ccc(Cl)cc2)CC1 (stereo partly drawn),-10.6%
12,Cc1ccc(C=Nc2ccccc2C(N)=O)s1,-22%
13,CC(=O)Nc1ccc(-c2nnc(SCc3c(C)cc(C)cc3C)n2C)cc1,8.18%
14,O=C(NCc1cccs1)c1cccc(Nc2nc3ccc(Br)cc3[nH]2)c1,5.95%
15,Nc1c(C(=O)NCCc2ccc(Cl)cc2)sc2ccc(S(=O)(=O)N3CCCCC3)cc12,2%
16,CCCCCCCCNc1ncnc2ccccc12,21.5%
17,Clc1ccc(OCCn2ccnc2)c(Br)c1,4.2%
18,Cc1ccc(N2C(=O)CC(Nc3ccccc3)C2=O)cc1 (stereo not drawn),-5.83%
19,COC(=O)c1sccc1N/N=C(\C)c1ccc(F)c(Cl)c1,4.52%
20,CCN(CC(=O)N1CCN(Cc2ccccc2)CC1)S(=O)(=O)c1ccc(F)cc1,-7.07%
21,O=C(Nn1c(O)c(C=C2N=c3ccccc3=N2)sc1=S)c1ccc(Cl)cc1,-10.5%
